The text below walks through data of PubChem BioAssay AID2810 (NMMLSC, 2010).

The assay in a line: modulators of CD8 T cell-vesicle binding, confirmation, cherry-picked primary hits, two concentrations (AID 2810).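 On percent response (vesicle binding): ratio of mean FL2 vesicle stain of CD8+ cells to that row's control.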 As to conditions: 2C CD8+ T cell-vesicle binding, flow cytometry; for double positive events: CD8+/vesicle+ events. In general terms: Flow cytometry measures light scatter and fluorescence of single cells or particles in a stream.
Where [1] appears, read: at 15.4 µM, stronger effect = lower value.

About 65 (5%) of roughly 1,200 compounds were called active.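 How the source made its calls: active means at either tested dose, response and 90th-percentile vesicle-stain brightness of CD8 cells under set limits and under 9% cells vesicle-bound; inactive means the rest.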 The entries come from a sample that favours actives as a whole.

As to `COc1ccc(NC(=S)N2CCN(c3ncccn3)CC2)c(OC)c1`, the double positive events by setting is: (at 7.7 µM) 30.6%; under setting [1], 14.7%. Further, the percent response (vesicle binding) by setting is: under setting [1], 195% (inactive); (response, at 7.7 µM) 246%.

Take `CCOC(=O)c1ccc(S(=O)(=O)N2CCN(C3CCCC3)CC2)cc1`: the double positive events (at 7.7 µM) stood at 11.3% and the double positive events under setting [1] was determined as 23.3%. Besides, the percent response (vesicle binding) was 294% (inactive) under setting [1] and 107% (response, at 7.7 µM).

Turning to `Cc1ccc(C(C)n2cc(C(=O)NCCN3CCN(C)CC3)nn2)cc1` (configuration not stated), the double positive events amounted to 11.2% (at 7.7 µM) and 1.8% under setting [1]. The percent response (vesicle binding) under setting [1] was 36.8% (active) and the percent response (vesicle binding) (response, at 7.7 µM) stood at 155%.

With `COc1ccc(C(=O)N2CCN(c3ccc(NC(=O)Cc4ccccc4)cc3)CC2)cc1`, the double positive events (at 7.7 µM) was 25.4% and the double positive events under setting [1] came to 23.5%. For the same compound, the percent response (vesicle binding) is 291% (inactive) under setting [1] and 635% (response, at 7.7 µM).

Consider `Cc1ccc2oc(=O)c(/C=C(\O)c3sc(C)nc3C)nc2c1`, for which the double positive events amounted to 17.5% (at 7.7 µM) and 0.7% under setting [1]. Also, the percent response (vesicle binding) reads like this: under setting [1], 16.1% (active); (response, at 7.7 µM) 163%.

With `COc1ccc(-c2cccc3c2NC(=O)C3=O)cc1OC`, the double positive events worked out at 7.8% (at 7.7 µM) and 26.1% under setting [1]. Also, the percent response (vesicle binding) under setting [1] is 427% (inactive) and the percent response (vesicle binding) (response, at 7.7 µM) was found to be 305%.

For the compound `CCOC(=O)C1CCCN(S(=O)(=O)c2ccc(F)c(C(=O)Nc3ccc(F)c(F)c3)c2)C1` (configuration not stated), the double positive events runs as follows: (at 7.7 µM) 13.5%; under setting [1], 23.8%. The percent response (vesicle binding) runs as follows: under setting [1], 153% (inactive); (response, at 7.7 µM) 105%.

Take `Cc1c(NC(=S)NC(=O)CCc2ccccc2)c(=O)n(-c2ccccc2)n1C`: the double positive events reads like this: (at 7.7 µM) 21.8%; under setting [1], 30.2%. Further, the percent response (vesicle binding) is, setting by setting: under setting [1], 295% (inactive); (response, at 7.7 µM) 278%.

Take `Cc1noc(C)c1C(=O)OC(C)C(=O)N1CCc2ccccc21` (configuration not stated): the double positive events reads like this: (at 7.7 µM) 28.5%; under setting [1], 4.4%. Also, the percent response (vesicle binding) is, setting by setting: under setting [1], 134% (inactive); (response, at 7.7 µM) 293%.

For `O=C(Nc1ccccc1)N1CCc2c([nH]c3ccccc23)C1C(F)(F)F` (configuration not stated), the double positive events by setting is: (at 7.7 µM) 14%; under setting [1], 38.4%. Moreover, the percent response (vesicle binding) is 145% (inactive) under setting [1] and 187% (response, at 7.7 µM).

For `CCN(CC)CCNC(=O)CCCNC(=O)Cn1cnc2sc(C)c(C)c2c1=O`, the double positive events came to 39.3% (at 7.7 µM) and 4.7% under setting [1]. Also, the percent response (vesicle binding) reads like this: under setting [1], 131% (inactive); (response, at 7.7 µM) 375%.

As to `COc1ccc(C(=O)O)cc1S(=O)(=O)Nc1cccc(C)c1`, the double positive events is 14.1% (at 7.7 µM) and 17.7% under setting [1]. The percent response (vesicle binding) runs as follows: under setting [1], 296% (inactive); (response, at 7.7 µM) 181%.

Take `CC(C)C(=O)N1CCC2(CC1)Oc1ccc(Cl)cc1C(=O)C21CC(c2cccnc2)=NO1` (configuration not stated): the double positive events was 6.8% (at 7.7 µM) and 15% under setting [1]. Also, the percent response (vesicle binding) is 197% (inactive) under setting [1] and 109% (response, at 7.7 µM).
